target: T1, Serine/threonine-protein kinase D3 (Homo sapiens) (UniProt O94806); details: at 0.1 µM
T1 sequence (whole entry): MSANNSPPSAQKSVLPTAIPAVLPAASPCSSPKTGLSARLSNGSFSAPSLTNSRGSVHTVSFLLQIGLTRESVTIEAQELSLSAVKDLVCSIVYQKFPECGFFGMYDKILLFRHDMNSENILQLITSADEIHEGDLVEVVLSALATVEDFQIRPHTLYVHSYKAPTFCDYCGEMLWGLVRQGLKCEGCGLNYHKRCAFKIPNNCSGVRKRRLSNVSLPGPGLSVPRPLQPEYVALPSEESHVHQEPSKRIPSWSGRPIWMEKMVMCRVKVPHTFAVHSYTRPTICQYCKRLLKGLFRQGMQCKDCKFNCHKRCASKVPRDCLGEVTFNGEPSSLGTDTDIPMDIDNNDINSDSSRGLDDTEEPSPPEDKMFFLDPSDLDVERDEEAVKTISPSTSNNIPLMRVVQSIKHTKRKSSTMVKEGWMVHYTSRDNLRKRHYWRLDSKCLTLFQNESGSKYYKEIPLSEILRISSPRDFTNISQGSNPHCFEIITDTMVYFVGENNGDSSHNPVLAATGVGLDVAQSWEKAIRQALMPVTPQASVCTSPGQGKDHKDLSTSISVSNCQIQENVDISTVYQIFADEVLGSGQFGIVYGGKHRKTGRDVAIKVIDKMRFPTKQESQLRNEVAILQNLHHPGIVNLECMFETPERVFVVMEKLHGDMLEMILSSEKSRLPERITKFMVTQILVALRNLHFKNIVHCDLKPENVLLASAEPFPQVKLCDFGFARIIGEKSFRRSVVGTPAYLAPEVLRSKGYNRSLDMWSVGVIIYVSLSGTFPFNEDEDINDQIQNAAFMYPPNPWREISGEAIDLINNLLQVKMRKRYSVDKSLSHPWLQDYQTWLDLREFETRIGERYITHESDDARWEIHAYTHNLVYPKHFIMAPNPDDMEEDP
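Note: each value is the mean of inhibition readings, from a kinase profiling panel run on the GSK PKIS inhibitor collection.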

**Q.** CCn1c(-c2nonc2N)nc2c(C#CC(C)(C)O)ncc(OCC3CCNCC3)c21 was tested. Which inhibition did it give?
**A.** 0.21%

**Q.** For COc1cccc(-n2ncc3c(N/N=C/c4ccncc4)ncnc32)c1, which inhibition is on record?
**A.** 5.79%

**Q.** For CCn1c(-c2nonc2N)nc2c(C#CCN)ncc(OCCCN)c21, which inhibition is on record?
**A.** -2.29%

**Q.** With COc1cccc(COc2cc(-n3cnc4ccccc43)sc2C(N)=O)c1 as the molecule, how does the inhibition read?
**A.** 0.24%

**Q.** With Fc1ccc(-c2ncn(C3CCNCC3)c2-c2ccnc(Oc3ccccc3)n2)cc1 as the molecule, how does the inhibition read?
**A.** -1.84%

**Q.** For COc1cc(C=NNc2ncnc3c2cnn3Cc2ccccc2)ccc1O, which inhibition is on record?
**A.** -4.03%

**Q.** Cc1cc(-c2ccco2)cc(C)c1/C=C/c1cncc(-c2nn[nH]n2)c1 was tested. Which inhibition did it give?
**A.** 2.09%

**Q.** Which inhibition does the source give for CCn1c(-c2nonc2N)nc2c(C#CC(C)(C)O)ncc(OC[C@@H]3CCCN3)c21 here?
**A.** 2.38%

**Q.** For CCn1c(-c2nonc2N)nc2c(C#CC(C)(C)O)nc(O[C@@H](CN)c3ccccc3)cc21, which inhibition is on record?
**A.** 10.9%

**Q.** With NS(=O)(=O)c1ccc(-c2ccc3c(NC(=O)C4CC4)n[nH]c3c2)cc1 as the molecule, how does the inhibition read?
**A.** 1.37%

**Q.** Which inhibition does the source give for NC(=O)c1sc(-n2cnc3cc(C(F)(F)F)ccc32)cc1OCc1ccccc1Br here?
**A.** 1.16%

**Q.** Which inhibition does the source give for NS(=O)(=O)c1ccc(N/C=C2\C(=O)Nc3ccc4ncsc4c32)cc1 here?
**A.** 13.7%

**Q.** With Nc1nonc1-c1nc2cnccc2n1C1CCCCC1 as the molecule, how does the inhibition read?
**A.** -1.73%

**Q.** For COc1cc2c(cc1Nc1nc(Nc3ccsc3C(N)=O)c3cc[nH]c3n1)N(C(=O)CN(C)C)CCC2, which inhibition is on record?
**A.** 9.23%
